The structures appear in SMILES notation. Screen size: about 370,000 compounds; about 3,800 (1%) were called active. The list comes from a sample in which actives are over-represented; it also holds similar structures and randomly drawn compounds. Unmarked numbers belong to inactive results. No stated cut-off is given here; in the data, active means activation above about 7.8%; inactive means the rest.

The assay in a line: SMARCA2 (BRM) function activators, primary screen, cell-based, luminescence, high throughput (AID 652017).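 Further: 0% = vehicle wells and 100% = reference activator wells.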 The conditions noted are these: MG213 cells, MMTV-luciferase reporter, dexamethasone, overnight; at 9.1 µM; active compounds read high.
For the molecule `O=C(Nc1cccc(Cl)c1)c1cncn1-c1ccc(F)cc1`, the activation was -2.14%.
The figure for `COc1cc(CN2CCC(C(N)=O)CC2)ccc1OCc1ccccc1` is 10.4% (active); for `COc1ccccc1C(=O)N1CCNC(=O)C1CC(=O)Nc1ccc(Cl)cc1` (configuration not stated) it is -0.22%.
For the molecule `Cc1[nH]n(C)c(=O)c1C(=O)c1c(-c2c(Cl)cccc2Cl)noc1C`, the activation was -2.74%.
The value for `COc1ccc(C(=O)Nc2sc(C)c(C)c2CN2CCOCC2)cc1` was 8.14% (active); that for `Cc1c(CCO)c(=O)n(-c2ccccc2)n1S(=O)(=O)c1ccc(F)cc1` was -2.63%.
Regarding `CC(=O)c1cc(CN2CCC(n3nccc3NC(=O)c3ccccc3Cl)CC2)cs1`, the activation was -2.24%.
As to `O=C(C1CCCN1S(=O)(=O)c1ccccc1)N1CCc2ccccc2C1` (configuration not stated), the activation was -4.12%.
The figure for `COc1ccc(C(=O)N2CCN(c3ncccn3)CC2)cc1S(=O)(=O)N1CCOCC1` is -2.62%.
The figure for `COc1ccc2c(c1)CN1CN(CCc3ccccc3)S(=O)(=O)CC21` (configuration not stated) is 5.9%; for `Cc1cc(-c2nc(C)c(-c3nnc(SCC(=O)Nc4ccccc4)n3C)s2)no1` it is -1.01%.
The value for `COc1ccc(C2C(C(C)=O)=C(O)C(=O)N2c2nccs2)cc1` (configuration not stated) was 1.1%.
As to `Cn1nccc1/C=N\NC(=O)c1ccc(Cl)cc1`, the activation was -0.88%.
The value for `Cc1cc(-n2cnc(-c3cn(C)nc3C)n2)no1` was 8.03% (active).
For `COc1cccc(NC(=O)CSc2nnc(-c3cccnc3)o2)c1`, the activation was -0.51%.
As for `OC(CCl)CCl`, the activation was -4.79%.
For `CCC(c1ccc(NC(=O)OC(C)(C)C)cc1)c1cc(OC)cc(OC)c1` (configuration not stated), the activation is -2.7%.
For the molecule `C[C@H]1CCC/C=C/C(=O)c2c(O)cc(O)cc2CC(=O)O1`, the activation was 6.88%.
Turning to `COc1ccccc1-c1sc2ccccc2c1-c1ccc(Br)nc1`, the activation is -0.09%.
The value for `Cc1ccc(S(=O)(=O)NC(C)C(=O)NCc2ccc(Cl)cc2)cc1` (configuration not stated) was 8.48% (active); that for `COC(=O)C1CN(CCc2ccccc2)CCS(=O)(=O)N1Cc1cccc(Cl)c1` (configuration not stated) was -3.45%.
The value for `O=C(Nc1ccc2c(c1)[C@@H]1C[C@@H](CC(=O)N3CCCCC3)O[C@@H](CO)[C@@H]1O2)NC1CCCCC1` was -1.84%; that for `O=C1CCC2(CCC(c3ccc(Cl)cc3)CC2)N1CCO` (configuration not stated) was -3.07%.
`COc1ccc(-c2cc(-c3nnc(SCc4ccc([N+](=O)[O-])cc4)n3N)[nH]n2)cc1`: the activation was -5.07%.
The value for `COc1ccc([C@H]2OC(=O)C[C@H]2C(=O)N2CCN(c3ccccc3F)CC2)cc1OC` was -3.16%; that for `COc1ccc(C(=O)OCCN2CCN(C3CN(Cc4cn(Cc5ccccc5F)nn4)S(=O)(=O)C3)CC2)cc1OC` (configuration not stated) was -1.26%.
The figure for `COc1ccc(OCCCC(=O)NCCc2ccccc2)cc1` is 17.9% (active); for `Cn1c(SCC(=O)c2ccccc2)ncc(C(=O)Nc2ccc(F)cc2)c1=O` it is -2.22%; for `COC(=O)C[C@@H]1CC[C@H]2[C@@H](COc3ccc(NS(=O)(=O)CC(F)(F)F)cc3C(=O)N2C)O1` it is -3.47%.
Turning to `COc1ccc(NC(=O)C(C)SCc2ccccc2)cc1` (configuration not stated), the activation was -0.97%.
The figure for `Cc1cc(C(=O)NN=C/C=C/c2ccco2)n[nH]1` is -4.94%; for `Cc1noc(C)c1NC(=O)Nc1cccc2c1O[C@H](CN(C)S(=O)(=O)c1c(C)noc1C)[C@@H](C)CN([C@H](C)CO)C2=O` it is 2.13%.
The value for `O=C(Nc1ccc2nccnc2c1)c1ccco1` was 9.43% (active); that for `CC(c1ccc(N)cc1)c1cn(C)c2ccccc12` (configuration not stated) was 2.03%; that for `COc1ccc(NC(=O)c2sccc2SCC#N)cc1` was 8.69% (active).
With `Cc1ccc(NC(=S)NNC(=O)CSc2nnc(SCc3ccccc3Cl)s2)cc1`, the activation was -6.06%.
The figure for `Cc1ccc(C(=O)CSc2ccccc2C(=O)O)cc1` is 9.24% (active); for `COc1ccc2c(C(C)c3ccc(N)cc3)cn(C)c2c1` (configuration not stated) it is -3.82%.
The value for `CC(C)Oc1ccc(C(=O)NCC(=O)Nc2ccc3c(c2)CCC3)cc1` was 5.66%; that for `Clc1ccc(-n2c(SC/C=C/c3ccccc3)nnc2-c2ccco2)cc1` was -3.27%; that for `CCC(=O)NC(=Nc1nc2ccccc2s1)NC(=O)CC` was 7.9% (active).
For the molecule `CN1C(=O)c2cc(NS(C)(=O)=O)ccc2OC[C@@H]2O[C@@H](CC(=O)NCc3ccc(-c4ccccc4)cc3)CC[C@H]21`, the activation is 0.34%.
The figure for `COC(=O)c1ccc(CSc2nnc(N)s2)o1` is -1.46%; for `COc1ccc(N2CC(C(=O)N[C@@H](C)C(=O)N3CCCCC3)CC2=O)cc1` (some centres not stated) it is 1.33%.
The value for `Cn1c(SCC(=O)c2cccs2)nnc1-c1ccco1` was 2.45%; that for `Cc1cc2oc3ccc(NCCC4CCCN4C)cc3c(=O)c2cc1C` (configuration not stated) was 8.67% (active); that for `Cc1ccc(NC(=S)N2CCN(c3ncccn3)CC2)cc1C` was 2.65%.
The value for `Cc1ccc(C(=O)Nc2nc(N)n(-c3ccccc3)n2)cc1` was -1.21%; that for `COc1cc(NC(=O)C2CCCN(S(=O)(=O)c3ccc(C(C)(C)C)cc3)C2)cc(OC)c1` (configuration not stated) was 2.08%; that for `Fc1ccc(CNc2nc3ccccc3n3nnnc23)cc1` was 10.3% (active).
In the case of `C=CCN1C(=O)[C@@H](CC(=O)NCC2CCCCC2)[C@]2(C(=O)OC)CCCCC=C12`, the activation was -0.86%.
The figure for `COc1ccc(/C=N/NC(=O)c2cc(-c3cccc(C)c3)nc3ccccc23)cc1O` is 8.84% (active); for `CCCCCN1CCCCC(NC(=O)C(C)CCC)C1=O` (configuration not stated) it is -0.09%; for `S=C(NCCC1=CCCCC1)Nc1ccccc1` it is 2.03%.
Take `CCCCCCCCNS(=O)(=O)/C=C/c1cc(C)ccc1CNC(=O)OC(C)(C)C`: the activation is -5.6%.
The figure for `Cc1ccc(/C=N/NC(=O)C(NC(=O)c2ccccc2)c2n[nH]c(=O)c3ccccc23)cc1` (configuration not stated) is -1.07%; for `O=C(c1ccccc1)c1ccc(-c2ccccc2C(=O)NC2CCCCN(Cc3ccc(Cl)cc3)C2=O)cc1` (configuration not stated) it is -0.95%; for `CN1[C@H](Cc2ccccc2)COc2cccc(N3CCSCC3)c2S1(=O)=O` it is 0.97%.
The figure for `COC(=O)Cc1nnn2c1[C@H](C)[C@@H](OC)c1cc(Br)ccc1-2` is -2.14%; for `Cc1cc(OC(=O)c2ccccc2)c([N+](=O)[O-])c(=O)[nH]1` it is 7.86% (active); for `Cc1ccccc1OCCOc1ccc([N+](=O)[O-])cc1/C=N/n1cnnc1` it is -1.85%.
The figure for `O=C(CSc1nc2ccccc2nc1N1CCCCC1)N1CCN(S(=O)(=O)c2cccc([N+](=O)[O-])c2)CC1` is 5.57%; for `COC(=O)Cc1c(C)c2ccc(OCC(=O)NCc3ccc4c(c3)OCO4)cc2oc1=O` it is 2.31%; for `Cc1sc2ncnc(N3CCC(C(=O)Nc4nc5ccc(Cl)cc5s4)CC3)c2c1C` it is 4.88%.
As to `CCn1c(SCC(C)=O)nc2sc3c(c2c1=O)CCCC3`, the activation is -0.23%.
For `CCOC(=O)C(C)n1cnc2c(nnn2-c2cccc(OC)c2)c1=O` (configuration not stated), the activation was 9.14% (active).
The figure for `CC1CCC(NS(=O)(=O)c2ccc3c(c2)CC(=O)N3)CC1` (configuration not stated) is -2.52%.
The figure for `O=C(CCCCCN1C(=O)C2C3C=CC(C3)C2C1=O)Nc1ccccn1` (configuration not stated) is -1.58%; for `C=CCN1C(C(=O)OC)CN(Cc2cn(Cc3ccccc3)nn2)CCS1(=O)=O` (configuration not stated) it is 1.74%; for `O=C(N[C@H]1CC[C@H](CC(=O)N2CCCCC2)O[C@@H]1CO)c1cccc(F)c1` it is 8.81% (active).
The figure for `COc1ccc(-c2ccc3nnc(SCC(=O)Nc4ccc(NC(C)=O)cc4)n3n2)cc1` is -0.74%; for `CCOC(=O)c1cnc2ccc(F)cc2c1Nc1ccc2c(c1)OCCO2` it is -4.81%; for `CC(C)CC(=O)Nc1nnc(S(=O)(=O)N(C)c2ccc(Cl)cc2)s1` it is 1.27%.
Regarding `CC(=O)Nc1cc(-c2ccc(N3CCN(C)CC3)cc2)cn2c(-c3ccc(F)cc3)cnc12`, the activation was 12.3% (active).
Regarding `Oc1cccc2ccc(/C=C/c3ccc(Br)s3)nc12`, the activation was 10.9% (active).
For `O=[N+]([O-])c1ccc2c(c1)Nc1nc3ccccc3nc1N2`, the activation is 15.2% (active).
For `O=C(Cc1ccc([N+](=O)[O-])cc1)NCCc1ccc2c(c1)OCO2`, the activation was 4.55%.
For the molecule `COC(=O)[C@]12C[C@H](CC(=O)NCc3cccs3)C(=O)N(CCc3ccc(OC)c(OC)c3)C1=C[C@H](C(C)C)O[C@@H]2C1CC1`, the activation was -3.39%.
The value for `O=C(CCC(=O)c1cccs1)NC1CCCCCC1` was -4.41%; that for `Cc1ccccc1CN1CCCCC(NC(=O)Nc2ccccc2F)C1=O` (configuration not stated) was -2.59%; that for `CCc1nc2ccc(C(=O)NCCNC(C)=O)cn2c1N(CC)Cc1cccc(Br)c1` was -2.59%.
The figure for `Cc1nn(Cc2ccc(F)cc2)c(C)c1NC(=O)c1noc2c1CCc1ccccc1-2` is -4.67%; for `Clc1ccc(C(Cn2ccnc2)OCc2ccsc2Cl)c(Cl)c1` (configuration not stated) it is -7.85%.
The figure for `CCOC(=O)c1c(NC(=S)SC)sc(C(=O)N2CCc3ccccc3C2)c1C` is -2.6%; for `Cn1c(-c2ccc(F)cc2)cc2onc(-c3ccccc3Cl)c2c1=O` it is 9.9% (active).
Take `O=C1Nc2ccccc2-n2nnnc2C1N1CCN(c2cccc(C(F)(F)F)n2)CC1` (configuration not stated): the activation is 3.09%.
The figure for `CCCCN1CCN(C(=O)c2ccc3c(c2)NC(=O)C(C)(C)O3)CC1` is 2.59%; for `COc1ccccc1C1=Nc2cccc3cccc(c23)N1` it is 8.11% (active).
The figure for `O=S1(=O)c2ccc(Br)cc2OC[C@H](Cc2ccccc2)N1Cc1cn(Cc2ccccc2)nn1` is -4.73%; for `C#CCNC(=O)C[C@H]1C[C@@]2(C(=O)OC)C(=C[C@H](C(C)C)O[C@@H]2C2CC2)N(Cc2ccco2)C1=O` it is -5.88%.
The figure for `CCc1ccccc1NC(=O)CSc1nnc(-c2cccs2)o1` is 5.4%.
Take `Cc1ccc(C2=CCN(C)C(=O)N2c2ccc(Cl)cc2)cc1`: the activation was 1.89%.

The record behind these values is PubChem BioAssay AID652017 (The Scripps Research Institute Molecular Screening Center, 2013).
